Screening results (PubChem BioAssay)
ELG1 repair inh: blocks ELG1-dependent DNA repair in HEK293T cells. HEK293T ELG1-luciferase reporter, luminescence, 16 h; DNA damage induced by 5-fluorouridine. Potency, µM (series often up to 46.1 µM), most hits filed as inhibitors. 330,000 compounds, 2.3% hits. AID 504467; note: nearly all actives have a fitted effect of over 55% in size
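Step one: seed 2,000 cells per well. Step two: pin-transfer compound or DMSO alongside 5-fluorouridine. Step three: incubate 16 hr, 37 °C, 5% CO2. Step four: add ONE-Glo, wait 30 min, read luminescence.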
A549 tox: kills or reduces viability of A549 cells in Nrf2 counter-screen; A549 ARE-Fluc cells, CellTiter-Fluor viability, 18-24 h; Potency, µM (highest dose often 46 µM), actives largely listed as inhibitors; 390,000 compounds, 0.16% hits; AID 504648
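Cytotoxicity counterscreen: CellTiter-Fluor fluorescence was measured in A549 ARE_Fluc cells after 18-24 h of compound exposure in a concentration series. The subsequent BugLite luminescent read reports ARE-luciferase activity.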
Nrf2 ARE act: activators of Nrf2 (ARE) signaling; AREc32 ARE-luciferase reporter (MCF7-derived line), luminescence, 24 h; Potency, µM (top dose mostly 46.1 µM), hits mostly activators; 410,000 compounds, 0.31% hits; note: nearly all actives have a fitted effect of over 65% in size
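Quantitative high-throughput format: AREc32 reporter cells, 1000 per well, received compound by pin transfer and were incubated 24 hr at 37 deg C, 5% CO2, before Steady-Glo luminescence detection.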
Nrf2 block: inhibitors of Nrf2 signaling. A549 ARE-Fluc reporter, luciferase luminescence, 18-24 h. Potency, µM (titrated, usually from 46 µM), most hits filed as inhibitors. 360,000 compounds, 2.1% hits. AID 504444; note: nearly all actives have a fitted effect of over 60% in size
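Concentration-response testing used A549 ARE_Fluc cells at 5000 cells/well. Following an 18-24 h compound incubation, viability was read by fluorescence (Ex 405/Em 525) and luciferase output by luminescence.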
ELG1 FLuc counter: luciferase inhibition in cell-free luciferin readout for ELG1 hits; shares compounds with ELG1 repair inh; cell-free firefly luciferase luminescence counter-screen, ViewLux; Potency, µM (doses to about 46.1 µM), actives largely listed as inhibitors; 350 compounds, 3% hits
ELG1-Luc inh: inhibits ELG1-dependent DNA repair in HEK293T cells, confirmed | shares compounds with ELG1 repair inh | HEK293T ELG1-luciferase levels, luminescence; cells co-treated with 5-fluorouridine | Potency, µM (highest dose often 46.1 µM), most hits filed as inhibitors | 670 compounds, 68% hits | AID 624248; note: nearly all actives have a fitted effect of over 55% in size
Target sequence (Q96QE3 whole entry, looked up): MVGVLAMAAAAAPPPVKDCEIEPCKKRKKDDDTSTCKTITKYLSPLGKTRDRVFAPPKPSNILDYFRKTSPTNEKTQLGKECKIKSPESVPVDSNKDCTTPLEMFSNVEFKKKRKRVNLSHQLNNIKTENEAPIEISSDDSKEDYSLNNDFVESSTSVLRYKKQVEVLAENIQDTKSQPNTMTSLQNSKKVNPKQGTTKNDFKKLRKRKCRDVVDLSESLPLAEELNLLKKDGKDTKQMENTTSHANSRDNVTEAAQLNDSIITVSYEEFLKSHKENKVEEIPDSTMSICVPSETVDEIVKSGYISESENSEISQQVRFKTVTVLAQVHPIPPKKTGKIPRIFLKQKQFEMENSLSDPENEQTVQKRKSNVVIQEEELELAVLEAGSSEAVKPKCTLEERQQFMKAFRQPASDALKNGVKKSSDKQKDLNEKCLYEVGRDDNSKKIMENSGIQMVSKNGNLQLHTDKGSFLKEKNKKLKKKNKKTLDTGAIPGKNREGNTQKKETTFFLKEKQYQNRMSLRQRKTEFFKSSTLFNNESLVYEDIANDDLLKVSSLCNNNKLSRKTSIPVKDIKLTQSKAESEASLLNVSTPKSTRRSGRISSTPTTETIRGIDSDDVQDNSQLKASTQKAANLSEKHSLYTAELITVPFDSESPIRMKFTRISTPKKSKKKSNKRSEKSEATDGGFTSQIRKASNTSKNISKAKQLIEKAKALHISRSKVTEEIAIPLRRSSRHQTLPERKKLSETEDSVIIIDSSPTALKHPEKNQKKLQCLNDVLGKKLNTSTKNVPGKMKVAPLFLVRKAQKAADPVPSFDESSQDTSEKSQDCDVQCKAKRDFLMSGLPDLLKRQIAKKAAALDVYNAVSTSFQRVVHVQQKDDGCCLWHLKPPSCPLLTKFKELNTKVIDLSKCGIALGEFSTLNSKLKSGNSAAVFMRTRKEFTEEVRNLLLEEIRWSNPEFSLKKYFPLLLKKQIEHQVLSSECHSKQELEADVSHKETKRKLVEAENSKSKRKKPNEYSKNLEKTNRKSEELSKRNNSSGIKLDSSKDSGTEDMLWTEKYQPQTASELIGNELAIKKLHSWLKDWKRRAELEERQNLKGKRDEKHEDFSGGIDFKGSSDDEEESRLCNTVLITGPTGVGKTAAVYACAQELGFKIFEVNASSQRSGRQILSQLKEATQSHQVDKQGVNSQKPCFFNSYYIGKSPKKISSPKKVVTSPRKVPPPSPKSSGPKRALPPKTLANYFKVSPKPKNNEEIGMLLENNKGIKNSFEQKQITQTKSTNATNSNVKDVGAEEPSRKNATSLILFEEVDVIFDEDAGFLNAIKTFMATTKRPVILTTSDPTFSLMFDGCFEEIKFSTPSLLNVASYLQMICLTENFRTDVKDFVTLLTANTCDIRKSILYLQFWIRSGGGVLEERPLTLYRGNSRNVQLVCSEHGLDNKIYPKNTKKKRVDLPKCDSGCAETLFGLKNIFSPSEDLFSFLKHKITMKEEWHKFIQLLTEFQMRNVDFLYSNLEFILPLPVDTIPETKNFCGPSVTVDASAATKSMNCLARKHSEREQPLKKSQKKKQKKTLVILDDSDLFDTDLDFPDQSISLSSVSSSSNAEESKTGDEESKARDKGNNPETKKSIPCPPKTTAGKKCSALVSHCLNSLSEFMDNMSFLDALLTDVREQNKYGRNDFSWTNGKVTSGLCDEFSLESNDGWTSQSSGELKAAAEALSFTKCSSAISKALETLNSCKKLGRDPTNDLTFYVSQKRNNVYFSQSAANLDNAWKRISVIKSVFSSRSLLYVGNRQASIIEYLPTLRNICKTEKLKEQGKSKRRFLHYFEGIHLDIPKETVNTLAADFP
ELG1-Luc MMS: inhibits ELG1-dependent repair under MMS stimulation in HEK293T cells | shares compounds with ELG1 repair inh | HEK293T luciferase-tagged ELG1 level, MMS stimulated | Potency, µM (doses to about 46.1 µM), hits mostly inhibitors | 670 compounds, 53% hits | AID 624249; note: nearly all actives have a fitted effect of over 60% in size
ELG1 5FU viab: confirmation of ELG1 repair inhibitors: viability with 5FU. shares compounds with ELG1 repair inh. cell viability with 5-FU, ELG1-dependent repair. Potency, µM (titrated, usually from 46.1 µM), usual class: cytotoxic. 670 tested, under 10 active;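 note: ELG1-luc HEK293T cells cotreated with 5-fluorouridine at 10 µM final; viability measured 16 h after compound addition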
ELG1 MMS viab: confirmation of ELG1 repair inhibitors: viability with MMS | shares compounds with ELG1 repair inh | Potency, µM (titrated, usually from 46.1 µM), actives largely listed as cytotoxic | 670 compounds, 33% hits | Cell viability with MMS, ELG1-dependent DNA repair;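 note: ELG1-luc HEK293T cells co-treated with 10 µM MMS; viability read 16 h after compound addition; nearly all actives have a fitted effect of over 60% in size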
ELG1 unstim viab: counter-screen for ELG1 repair inhibitors: unstimulated cell viability | shares compounds with ELG1 repair inh | cell viability counter-screen, unstimulated, luminescence | Potency, µM (titrated, usually from 45.9 µM), hits mostly cytotoxic | 900 compounds, 8% hits | AID 624252;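 note: compound exposure lasted 16 hours before reading; nearly all actives have a fitted effect of over 55% in size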
FLuc enzyme: inhibits purified firefly luciferase, counter-screen for ELG1 hits; 350 compounds, 10% hits; shares compounds with ELG1 repair inh; Potency, µM (highest dose often 57.5 µM), actives largely listed as inhibitors; purified firefly luciferase, luminescence counter-screen
Numbers stand for hits; . = inactive; ? = inconclusive; / = no result shown. A selection: hits, their analogues and other compounds. The true share with any hit is near 3.7%. Calls come from the whole dose curve; as a rule, active = well fitted curve in the direction sought with a large enough effect; inconclusive = small, poorly fitted or top-dose-only effect, or another doubt; inactive = no such curve, though single readings can be large; an effect the other way counts as inactive or inconclusive.

SMILES	ELG1 repair inh	A549 tox	Nrf2 ARE act	Nrf2 block	ELG1-Luc inh	ELG1-Luc MMS	ELG1 5FU viab	ELG1 MMS viab	ELG1 unstim viab	others
O=C(c1ccc(-c2cc3ccccc3oc2=O)cc1)N1CCN(c2ccc(Cl)cc2[N+](=O)[O-])CC1	4.6µM	.	.	?	5µM	.	?	?	?
CC1=C(C(=O)N(C)C)CC(CC(=O)NCc2cccc3ccccc23)C(=O)N1CCC1=CCCCC1 (configuration not stated)	/	/	.	/	/	/	/	/	/
Cc1cc(C)cc(-n2ccnc2SCC(=O)Nc2nc3ccc(C)cc3s2)c1	/	.	.	/	/	/	/	/	/
O=C(COC(=O)C1CC2C=CC1C2)Nc1c(Br)cc([N+](=O)[O-])cc1Br (configuration not stated)	4.6µM	.	.	.	7.9µM	.	?	?	?
Cc1ccccc1OCC(=O)Nc1ccc(C)c(S(=O)(=O)N2CCCCCC2)c1	1.3µM	.	.	23µM	28µM	6.3µM	?	8.9µM	.
CN(CC(=O)Nc1ncn[nH]1)S(=O)(=O)c1ccc(Cl)cc1	.	.	.	.	/	/	/	/	/
O=C(CS(=O)CC(=O)N(CC(=O)NC1CCCC1)c1ccccc1F)Nc1ccc(F)cc1 (configuration not stated)	.	.	.	.	/	/	/	/	/
Cc1ccc(-c2c[n+](Cc3ccc(Cl)cc3)c3n2CCC3)cc1	2.6µM	.	.	?	?	7.9µM	.	7.9µM	4µM	ELG1 FLuc counter=.;FLuc enzyme=.
CCOc1ccc(C(C(=O)NCC2CCCO2)N(C(=O)c2snc(C(N)=O)c2N)c2ccc3c(c2)OCCO3)cc1 (configuration not stated)	3.3µM	.	.	.	1.3µM	.	?	.	.
Cc1ccc(-c2nnc(NCc3nc4ccccc4[nH]3)c3ccccc23)cc1S(=O)(=O)N1CCOCC1	4.6µM	.	.	?	7.1µM	16µM	.	?	?
Cc1c(C(C)C)c(=O)n(-c2ccc(S(=O)(=O)NCc3ccccc3)cc2)n1C	1.5µM	.	.	7.3µM	?	1.3µM	.	1.3µM	?
CCc1c(C)c2ccc(OCC(=O)N(C)C)c(C)c2oc1=O	?	.	.	?	/	/	/	/	/
COc1ccc2c(c1)c(CC(=O)Nc1cc(C)c(OC)c(C)c1)c(C)n2C(=O)c1ccc(Cl)cc1	/	.	.	.	/	/	/	/	/
COc1ccc(/C=C2\Oc3ccccc3C2=O)cc1	?	.	.	?	/	/	/	/	.
CC(NC(=O)CNC(=O)C1O[C@@H]2OC(C)(C)O[C@@H]2[C@H]2OC(C)(C)O[C@@H]12)C(=O)O (some centres not stated)	.	.	.	.	/	/	/	/	/
CCOC(=O)N1CCN(C(=O)c2ccc3c(c2)N=C(C)c2cc(Cl)ccc2S3)CC1	3.7µM	.	.	?	8.9µM	?	?	?	?
O=C(/C=C/c1ccc(F)cc1)NC(=S)NNC(=O)c1cnccn1	2.3µM	.	.	?	?	20µM	.	.	.
Cc1oc2ncn(C)c(=O)c2c1C(=O)N1CCN(c2ccc(Cl)cc2)CC1	/	.	.	.	/	/	/	/	/
COc1ccccc1Nc1nc(N2CCOCC2)nc(N2CCOCC2)n1	1.6µM	.	.	?	7.9µM	.	?	.	.	ELG1 FLuc counter=.;FLuc enzyme=.
O=C(NC1CCCCC1)c1ccc(-c2cn[nH]c2)c2ccoc12	/	/	.	/	/	/	/	/	/
O=C(/C=C/c1ccccc1)NC(=S)Nc1ccc(N2CCOCC2)cc1	.	.	.	?	/	/	/	/	/
COc1ccc(C(=O)N2CCC(C)(C(=O)O)C2)c(OC)c1 (configuration not stated)	/	/	.	/	/	/	/	/	/
CCOc1ccc(C(C(=O)NC2CCCC2)N(C(=O)c2snc(C(N)=O)c2N)c2cccc(O)c2)cc1 (configuration not stated)	4.6µM	.	.	.	2µM	?	?	.	?
CCn1nc(C)cc1C(=O)Sc1ccc(Cl)cc1Cl	.	.	.	.	/	/	/	/	/
Cc1cccc(NC(=O)CCC(=O)N/N=C/c2ccco2)c1	.	.	.	.	/	/	/	/	/
SMILES	ELG1 repair inh	A549 tox	Nrf2 ARE act	Nrf2 block	ELG1-Luc inh	ELG1-Luc MMS	ELG1 5FU viab	ELG1 MMS viab	ELG1 unstim viab	others
COc1ccccc1CCNC(=O)c1cc(C2CC2)nc2c1cnn2C(C)C	.	.	.	.	/	/	/	/	/
COc1cc2nc(NCC3CCCO3)n3nc(-c4cccnc4)nc3c2cc1OC (configuration not stated)	2.3µM	.	.	/	4µM	18µM	?	.	.
Cc1nc2ccc(N)cc2c(=O)n1Cc1ccc(Cl)cc1	.	.	.	.	/	/	/	/	/
COc1ccc(C2=Nn3c(nnc3-c3cccc(OC)c3OC)SC2)cc1OC	/	.	/	?	/	/	/	/	/
Cn1nnnc1Sc1ncnc2scc(-c3ccc(-c4ccccc4)cc3)c12	?	.	?	.	/	/	/	/	/
COc1ccc(N2CCCn3c2nc2c3c(=O)n(CCc3ccccc3)c(=O)n2C)cc1	4.1µM	.	.	.	18µM	16µM	?	.	.
COc1ccc(NC(=O)Cc2c(C)n(C(=O)c3ccc(Cl)cc3)c3ccc(OC)cc23)cc1	2.6µM	.	.	.	18µM	.	?	.	.	ELG1 FLuc counter=.;FLuc enzyme=.
O=C(Nc1ccn(Cc2c(F)c(F)cc(F)c2F)n1)c1ccc(COc2ccc(Cl)cc2Cl)o1	?	.	.	/	/	/	/	/	/
CCOCCCNC(=O)C(c1ccccc1)N1Cc2ccccc2C1=O (configuration not stated)	/	.	.	.	/	/	/	/	/
O=C(CSc1nnc(COc2ccccc2)o1)NC1CC2CCC1C2 (configuration not stated)	.	.	.	.	/	/	/	/	/
COc1cc2c(cc1OC)-c1cc(N3CCc4ccccc43)nc(=O)n1CC2	?	.	.	.	2.8µM	.	?	?	?
Cc1ccc([N+](=O)[O-])cc1Nc1nc(N2CCOCC2)nc(N2CCOCC2)n1	16µM	.	.	.	8.9µM	?	?	?	?	ELG1 FLuc counter=.;FLuc enzyme=.
CCN(CC)S(=O)(=O)c1ccc(NC(=O)c2ccc(N(C)S(C)(=O)=O)cc2)cc1	3.7µM	?	.	/	?	0.79µM	.	1.1µM	?
COc1ccc(/C=N/NC(=O)Nc2cccc3nsnc23)cc1OC	2.6µM	.	.	?	2.8µM	22µM	?	?	?
COc1ccccc1C(C)NC(=O)c1ccc(NC(=O)CC2SC(N3CCCC3)=NC2=O)cc1 (configuration not stated)	.	.	.	.	/	/	/	/	/
CCN1CCCc2cc(CN(CCN3CCOCC3)C(=O)Nc3ccc(C)c(C)c3)ccc21	?	?	.	.	/	/	/	/	/
